This note sets out measurements from PubChem BioAssay (Tox21).

Test [1] can be described thus: qHTS assay to identify small molecule that activate the aryl hydrocarbon receptor (AhR) signaling pathway - cell viability counter screen (AID 743086). Further: nearly all actives have a fitted effect of over 45% in size. Further: potency means the concentration at half of the fitted maximal effect. The method, boiled down:
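HepG2-AhR-luc (HG2L7.5c1) cells, 4000/well, were preincubated 5 h at 37C, exposed to compound in qHTS format for 24 hr at 37C, then given CellTiter-Fluor for 30 min; viability was read as fluorescence in the reporter wells.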
Background: Quantitative high-throughput screening tests each substance at several concentrations.

Test [2] is described as follows: qHTS assay to identify small molecule agonists of the peroxisome proliferator-activated receptor delta (PPARd) signaling pathway - cell viability counter screen (AID 743211). Further: nearly all actives have a fitted effect of over 55% in size. Further: potency means the concentration at half of the fitted maximal effect. In outline: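 PPARd-bla HEK293H cells (UAS-beta-lactamase reporter) were treated with compounds for 17 h at 37 C. Viability was then read in the same wells by CellTiter-Glo luminescence after 30 min at room temperature.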

Test [3] is described as follows: qHTS assay to identify small molecule antagonists of the peroxisome proliferator-activated receptor gamma (PPARg) signaling pathway - cell viability counter screen (AID 743194). Further: nearly all actives have a fitted effect of over 55% in size. Further: potency means the concentration at half of the fitted maximal effect. To be noted: Potency: co-treated with 50 nM rosiglitazone unless noted. In outline:
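PPARg-UAS-bla HEK293H cells were plated, rested 5 h at 37 C, then treated with compounds plus rosiglitazone (50 nM final) for 17 h at 37 C; viability was then read by CellTiter-Glo luminescence after 30 min at room temperature.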

Test [4] can be described thus: qHTS assay for small molecule activators of the heat shock response signaling pathway - cell viability counter screen (AID 743209). Further: nearly all actives have a fitted effect of over 50% in size. Further: potency means the concentration at half of the fitted maximal effect. The method, boiled down: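 Readout: CellTiter-Glo luminescence, 30 min at room temperature. System: HSE-bla HeLa cells, 1500/well, plated overnight. Treatment: compounds in DMSO, 5 h at 37 C.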
Test [5] can be described thus: qHTS assay for small molecule activators of the heat shock response signaling pathway (AID 743210; active means well fitted activation curve with a large enough effect in the signal ratio in the repeat runs, with a control signal flat, not every such curve was filed as active; the % refers to the signal ratio; further: series mostly up to about 63 µM). The method, boiled down:
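HSE-bla HeLa cells (beta-lactamase reporter under heat shock response elements) were exposed to compounds for 5 h at 37 C, then loaded with LiveBLAzer B/G FRET substrate for 2.5 h at room temperature before fluorescence reading.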

Test [6] in a line: qHTS assay for small molecule agonists of the antioxidant response element (ARE) signaling pathway - cell viability counter screen (AID 743203; calls by dose curve; further: nearly all actives have a fitted effect of over 55% in size; further: potency means the concentration at half of the fitted maximal effect). The method, boiled down:
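Following 16 hrs of compound treatment at 37C, HepG2 cells with an ARE-controlled beta-lactamase gene were lysed with CellTiter-Glo. Luminescence was read after 30 min at room temperature.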

Test [7] addresses Peroxisome proliferator-activated receptor gamma (Homo sapiens) (UniProt P37231). Put plainly: qHTS assay to identify small molecule agonists of the peroxisome proliferator-activated receptor gamma (PPARg) signaling pathway (AID 743094; active means well fitted activation curve with a large enough effect in the signal ratio in the repeat runs, not every such curve was filed as active; the % refers to the signal ratio). In outline: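 Compounds dissolved in DMSO were added to PPARg UAS-bla HEK293H cells for 17 h at 37C, and reporter expression was quantified by fluorescence intensity after 1 h with LiveBLAzer B/G FRET substrate.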

Test [8] shares this target. Put plainly: qHTS assay to identify small molecule antagonists of the peroxisome proliferator-activated receptor gamma (PPARg) signaling pathway (AID 743191; calls by dose curve; further: potency means the concentration at half of the fitted maximal effect; nearly all actives have a fitted effect of over 30% in size). In outline:
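GeneBLAzer PPARg UAS-bla HEK293H cells carrying a UAS-driven beta-lactamase reporter were plated at 3000 cells/well, preincubated 5 h at 37C, then given compound for 17 h at 37C; LiveBLAzer B/G FRET substrate was read after 1 h at room temperature.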

A short description of test [9]: qHTS assay for small molecule agonists of the antioxidant response element (ARE) signaling pathway (AID 743202; active means well fitted activation curve with a large enough effect in the signal ratio in the repeat runs, not every such curve was filed as active; the % refers to the signal ratio). In outline: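 Read-out: LiveBLAzer B/G FRET substrate fluorescence after 2 h at room temperature, following 16 h compound treatment at 37 C of HepG2 cells carrying an ARE-driven beta-lactamase reporter.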

Where “and” joins values, the source holds several entries; their conditions need not be identical. Equal entries are not always repeated. Inconclusive results are not listed. The source holds several records for some structures; these can differ, active in one and inactive in another. Calls of active or inactive are those of the source. Unless noted, the call rests on the fitted dose curve; in most records, active means well fitted curve in the direction sought with a large enough effect in the repeat runs; inconclusive means weak or mixed curves; inactive means no such curve, though single readings can be large; an effect the other way counts as inactive or inconclusive.

Sequence of Peroxisome proliferator-activated receptor gamma (Homo sapiens) (P37231 whole entry, looked up): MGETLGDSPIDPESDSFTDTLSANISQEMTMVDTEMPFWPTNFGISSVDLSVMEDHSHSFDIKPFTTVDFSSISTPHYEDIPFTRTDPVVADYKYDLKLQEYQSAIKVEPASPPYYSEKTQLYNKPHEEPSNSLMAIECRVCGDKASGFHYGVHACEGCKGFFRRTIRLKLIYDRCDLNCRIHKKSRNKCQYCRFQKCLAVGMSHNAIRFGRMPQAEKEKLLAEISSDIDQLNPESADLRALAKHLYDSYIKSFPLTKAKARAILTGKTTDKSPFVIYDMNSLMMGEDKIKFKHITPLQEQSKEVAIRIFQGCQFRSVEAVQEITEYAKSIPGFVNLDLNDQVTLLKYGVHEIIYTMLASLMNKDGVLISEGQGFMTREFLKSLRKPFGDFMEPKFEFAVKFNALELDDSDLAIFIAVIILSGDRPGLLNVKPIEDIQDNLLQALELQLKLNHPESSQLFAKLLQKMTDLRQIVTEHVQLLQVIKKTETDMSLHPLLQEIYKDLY

Turning to `Clc1ccc(CCC(Cn2ccnc2)Sc2c(Cl)cccc2Cl)cc1` (configuration not stated), the Potency result in test [1] is “inactive”. For the same compound, the Potency in test [2] is 29.8 µM (active).

For `CC(=O)[O-].[Tl+]`, the Potency entry in [1], in test [3], in [4] and in test [2] was “inactive” throughout.

Regarding `Oc1ccc2ccc3cccc4ccc1c2c34`, the Potency entry in test [1], in [4] and in test [2] was “inactive” throughout.

For the compound `O=C(O)C1C2CCC(O2)C1C(=O)O` (configuration not stated), the Potency result in test [1], in test [3], in test [4], in test [5] and in [2] was “inactive” in each case.

For `CC(C)CC(C)(c1ccc(O)cc1)c1ccc(O)cc1`, the Potency in test [3] was 61.7 µM (active); in test [6], 54.5 µM (active); in [4], 55.1 µM (active); in [2] it was 55.1 µM (active) and 34.7 µM (active).

With `Cn1cc(C2=C(c3cn(C4CCN(Cc5ccccn5)CC4)c4ccccc34)C(=O)NC2=O)c2ccccc21`, the Potency entry in test [1], in [3], in [6], in [4] and in test [2] was “inactive” throughout.

For the compound `COP(=S)(OC)Oc1cc(Cl)c(Br)cc1Cl`, the Potency entry in test [7], in test [4], in [5] and in [2] was “inactive” in each case. Also, the values for the Potency in test [8] and in [3] were 43.6 µM (active) and 34.7 µM (active), respectively.

As for `O=c1[nH]c2ccccc2n1CCCN1CCC(n2c(=O)[nH]c3cc(Cl)ccc32)CC1`, the Potency entry in test [3], in test [9], in [6], in [4] and in test [5] was “inactive” throughout.

For the compound `CN(C)C(=S)S`, the Potency entry in test [1] was “inactive and 21.7 µM (active)”; in [4] it was 5 µM (active) and inactive and 2.19 µM (active); in [2], 546 nM (active) and 5.49 µM (active). In addition, the Potency result in [3] and in test [6] was “inactive” in each case.

For `CC(C)(O)c1cnn2c(-c3ccc(F)c(-c4c(F)cccc4C#N)c3)cnc2n1`, the Potency entry in test [1], in test [3], in [6] and in test [4] was “inactive” each time.

As for `CC(=O)[O-].CC(=O)[O-].O.O.[Cd+2]`, the Potency in test [1] was 2.69 µM (active); in [3], 0.682 µM (active); in test [6], 0.214 µM (active); in test [2], 0.765 µM (active).

For `N#C/C=C/C#N`, the Potency result in test [1], in test [6] and in [4] was “inactive” throughout.

In the case of `COc1cc(C=O)cc2c1[C@H](COC(N)=O)[C@]1(OC(C)=O)ON2C[C@H]2[C@@H]1N2C(C)=O`, the Potency was 0.306 µM (active) in [1] and 2.45 µM (active) in test [4]. Besides, the Potency result in [3] and in [5] was “inactive” each time.

For `O=C(O)c1cc[c]([Hg][Cl])cc1`, in test [1], the Potency result is “inactive”. The Potency is 38.9 µM (active) in [3], 54.5 µM (active) in test [6] and 49 µM (active) in test [2].

In the case of `CCCOCC(=Nc1ccc(Cl)cc1C(F)(F)F)n1ccnc1`, the Potency in test [1] is 54.4 µM (active); in test [3], 11 µM (active); in test [4], 12.3 µM (active); in test [2] it was 13.8 µM (active).

With `C[C@H]1O[C@@H](O[C@H]2[C@@H](O)C[C@H](O[C@H]3[C@@H](O)C[C@H](O[C@H]4CC[C@@]5(C)[C@H](CC[C@@H]6[C@@H]5CC[C@]5(C)[C@@H](C7=CC(=O)OC7)CC[C@]65O)C4)O[C@@H]3C)O[C@@H]2C)C[C@H](O)[C@@H]1O`, the Potency entry in test [1] is “inactive”. Moreover, the Potency in test [3] is 7.8 nM (active) and 33.5 nM (active); in test [6] it was 10.9 nM (active) and 6 nM (active); in test [4] it was 87.7 nM (active) and 376 nM (active); in [2], 0.119 µM (active).

As to `C=CCC1=C(C)C(OC(=O)C2C(C=C(C)C)C2(C)C)CC1=O` (configuration not stated), the Potency was 58.3 µM (active) in [3], 51.5 µM (active) in [6] and 46.3 µM (active) in test [4].

`O=c1c(C2CC(c3ccc(-c4ccc(Br)cc4)cc3)Cc3ccccc32)c(O)sc2ccccc12` (configuration not stated): the Potency in test [3] was 13.3 µM (active); in test [6] it was 33.5 µM (active); in test [2], 29.8 µM (active).

Regarding `CN(C)S(=O)(=O)N(SC(F)(Cl)Cl)c1ccccc1`, the Potency in test [1] is 61.1 µM (active); in test [3] it was 3.89 µM (active); in [6], 8.63 µM (active); in test [2] it was 24.5 µM (active).

Consider `ClCc1ccc(Cl)cc1Cl`, for which the Potency entry in [1], in test [6], in [4], in test [5] and in [2] was “inactive” each time.
